From PubChem
This is a sample that favours compounds with a hit; in the whole collection about 4.1% have one here.
hgDAF12 agonist = hgDAF-12 agonism, primary luciferase screen; HEK293 GAL4-hgDAF12 UAS-luciferase reporter, agonist luminescence; normalized to butyrate control; activation, % at 6.8 µM; 1.8% of 370,000 active; AID 687014;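 active means activation above a cutoff set at the mean of all screened compounds plus 3 SD, cut at about 10% in these data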;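 further: 0% = DMSO wells and 100% = sodium butyrate wells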
hcDAF12 agonist = activators of H. contortus DAF-12 nuclear receptor; HEK293 hcDAF-12 lit1-tk-luc reporter, luminescence; 0% DMSO, 100% Δ7-dafachronic acid; activation, % at 6.8 µM; 1.4% of 370,000 active; AID 652067;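 active means activation above the mean of all tested compounds plus 3 SD, cut at about 5.5% in these data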;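 further: 100% = response to 3 µM Δ7-dafachronic acid high control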
DAX1 inh-1 = DAX1 (NR0B1) inhibition, primary screen. HEK293T StAR-luciferase reporter, SF-1/DAX-1 repression relief. inhibition, % at 6.8 µM. 1.1% of 370,000 active;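 active means inhibition above the mean over all tested compounds plus 3 SD, cut at about 3.6% in these data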;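 further: 0% = DAX-1 cells with DMSO and 100% = cells lacking DAX-1 with DMSO; higher inhibition means more luminescence from relief of DAX-1 repression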
ssDAF-12 act = S. stercoralis DAF-12 activation, primary screen; HEK293 ssDAF-12/GRIP1 lit1-tk-luc reporter, luminescence; % of 3 µM dafachronic acid response; activation, % at 6.8 µM; 1% of 370,000 active; AID 652126;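 active means activation above the mean over all tested compounds plus 3 SD, cut at about 0.9% in these data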;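 further: 0% = DMSO-only wells and 100% = 3 µM delta7-dafachronic acid wells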
DAX1 inh-2 = inhibitors of human orphan nuclear receptor DAX1 (NR0B1); 0.99% of 340,000 active; P51843; AID 504766; HEK293 Gal4-DAX1 luciferase reporter, luminescence; inhibition, % at 6.75 µM;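 active means inhibition above the mean over all tested compounds plus 3 SD, cut at about 4.2% in these data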;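 further: 0% = DAX1-transfected cells with DMSO and 100% = empty-vector control cells with DMSO; inhibition shows as a rise in luminescence from relieved DAX1 repression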
Target sequence (P51843 207-470 limits assumed): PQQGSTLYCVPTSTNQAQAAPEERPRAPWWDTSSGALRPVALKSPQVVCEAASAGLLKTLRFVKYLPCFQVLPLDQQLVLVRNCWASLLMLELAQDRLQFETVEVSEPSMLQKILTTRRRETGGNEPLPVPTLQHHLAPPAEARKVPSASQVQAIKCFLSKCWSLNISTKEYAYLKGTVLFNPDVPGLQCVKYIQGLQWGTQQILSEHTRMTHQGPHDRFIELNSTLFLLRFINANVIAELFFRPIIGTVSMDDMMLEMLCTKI
* hit, by the source's call.

Screening NC(=O)c1c(N)[nH]c(C(=O)c2ccccc2)c1-c1ccc2c(c1)OCO2 returned hgDAF12 agonist 3, hcDAF12 agonist 0, DAX1 inh-1 1 and ssDAF-12 act 0.
`COC(=O)c1ccc(-c2cccc(CN3CCN(c4ncc(Cc5ccccc5)cn4)CC3)c2)cc1` gave hgDAF12 agonist 4, hcDAF12 agonist -3, DAX1 inh-1 0 and ssDAF-12 act -1.
`CCCCN(C)C(=O)C1CCN(S(=O)(=O)c2ccc3[nH]c(=O)oc3c2)CC1` gave hgDAF12 agonist 1, hcDAF12 agonist 1, DAX1 inh-1 -1 and ssDAF-12 act 0.
`N#Cc1ccc2nc(-c3ccc(CN4CCC(n5cc(-c6ccccc6)[nH]c5=O)CC4)cc3)c(-c3ccccc3)nc2c1` gave hgDAF12 agonist 0, hcDAF12 agonist -2, DAX1 inh-1 -3 and ssDAF-12 act -1.
For CCOc1ccc(-n2c(SCc3nc4ccccc4[nH]3)nnc2-c2cccc(Cl)c2)cc1 the results were hgDAF12 agonist 1, hcDAF12 agonist -2, DAX1 inh-1 -1 and ssDAF-12 act -2.
Screening O=C(Nc1nc2ccc(F)cc2s1)C1CCCO1 (configuration not stated) returned hgDAF12 agonist 11*, hcDAF12 agonist 5, DAX1 inh-1 4.0*, ssDAF-12 act 0 and DAX1 inh-2 1.
For CCOc1ccccc1N(C(=O)Nc1cccc(Cl)c1)C1=NC(C)CS1 (configuration not stated) the results were hgDAF12 agonist 1, hcDAF12 agonist -3, DAX1 inh-1 -1, ssDAF-12 act -2 and DAX1 inh-2 4.5*.
`CSc1ccccc1OCc1cc(C(=O)NC2CCOC(C)(C)C2)no1` (configuration not stated) gave hgDAF12 agonist 2, hcDAF12 agonist -1, DAX1 inh-1 0, ssDAF-12 act -1 and DAX1 inh-2 -1.
Screening Cc1ccc(S(=O)(=O)Nc2cccc(-c3ccc(N4CCCCCC4)nn3)c2)c(C)c1 returned hgDAF12 agonist 10, hcDAF12 agonist 2, DAX1 inh-1 4.1*, ssDAF-12 act -1 and DAX1 inh-2 1.
`CC(C(=O)Nc1ccccn1)c1ccccc1` (configuration not stated) gave hgDAF12 agonist 0, hcDAF12 agonist 1, DAX1 inh-1 0, ssDAF-12 act 0.9* and DAX1 inh-2 0.
Screening Cc1cc(C)cc(NC(=O)C(=O)NCCCN2CCOCC2)c1 returned hgDAF12 agonist -2, hcDAF12 agonist -1, DAX1 inh-1 0, ssDAF-12 act -1 and DAX1 inh-2 0.
c1ccc(Cc2cnc(N3CCN(Cc4ccc5c(c4)OCCO5)CC3)nc2)cc1 was read as hgDAF12 agonist -3, hcDAF12 agonist -1, DAX1 inh-1 1 and ssDAF-12 act 0.
Screening CCOC(=O)c1csc(NC(=O)C2CCCN(S(=O)(=O)c3ccc([N+](=O)[O-])cc3)C2)n1 (configuration not stated) returned hgDAF12 agonist -6, hcDAF12 agonist -5, DAX1 inh-1 -4 and ssDAF-12 act -2.
`COc1cc(OC)cc(C(=O)Nc2nc3ccc(S(C)(=O)=O)cc3s2)c1` gave hgDAF12 agonist 5, hcDAF12 agonist 3, DAX1 inh-1 0, ssDAF-12 act -1 and DAX1 inh-2 0.
For CCCc1cc(C(=O)Cc2ccc(F)cc2)c(O)cc1O the results were hgDAF12 agonist 0, hcDAF12 agonist -1, DAX1 inh-1 0, ssDAF-12 act -1 and DAX1 inh-2 0.
Screening CC(C)c1ccc(NC(=O)Cc2cn(C)c3ccccc23)cc1 returned hgDAF12 agonist 3, hcDAF12 agonist 1, DAX1 inh-1 0, ssDAF-12 act -1 and DAX1 inh-2 0.
`Cn1c(SCCc2ccccc2)nnc1-c1ccco1` gave hgDAF12 agonist 13*, hcDAF12 agonist 5, DAX1 inh-1 2 and ssDAF-12 act 0.
`COc1cccc(C(=O)Nc2nnc(-c3cccs3)s2)c1` gave hgDAF12 agonist 11*, hcDAF12 agonist 3, DAX1 inh-1 2, ssDAF-12 act 0 and DAX1 inh-2 2.
Screening CC(C)c1ccc(NC(=S)NNC(=O)c2cccs2)cc1 returned hgDAF12 agonist 11*, hcDAF12 agonist 1, DAX1 inh-1 2, ssDAF-12 act -1 and DAX1 inh-2 4.
Screening O=C(NC1CCCCN(Cc2cccc(C(F)(F)F)c2)C1=O)c1ccc(F)cc1 (configuration not stated) returned hgDAF12 agonist -1, hcDAF12 agonist -1, DAX1 inh-1 -2 and ssDAF-12 act -2.
For CC1OC(CCc2cccc(Cl)c2)Cc2[nH][nH]c(=O)c21 (configuration not stated) the results were hgDAF12 agonist 7, hcDAF12 agonist 4, DAX1 inh-1 3 and ssDAF-12 act 2.0*.
`Cc1ccc2nc(/C(C#N)=C/c3ccccc3C(=O)O)[nH]c2c1` gave hgDAF12 agonist 5, hcDAF12 agonist 4, DAX1 inh-1 0, ssDAF-12 act 1.0* and DAX1 inh-2 8.4*.
Screening O=C(Nc1ccc2ccccc2c1)c1ccc2[nH]c(=O)c(=O)[nH]c2c1 returned hgDAF12 agonist 2, hcDAF12 agonist 6.1*, DAX1 inh-1 1, ssDAF-12 act 0 and DAX1 inh-2 1.
Screening O=C(N/N=C/c1cc([N+](=O)[O-])ccc1Cl)c1cnccn1 returned hgDAF12 agonist 1, hcDAF12 agonist 0, DAX1 inh-1 0, ssDAF-12 act -1 and DAX1 inh-2 5.1*.
`Cc1ccc(/C=C2\C(=O)Nc3ccccc32)o1` gave hgDAF12 agonist 2, hcDAF12 agonist 5, DAX1 inh-1 0, ssDAF-12 act 0 and DAX1 inh-2 1.
For O=C(NNc1nc2cc3c(cc2s1)OCCO3)c1ccccc1 the results were hgDAF12 agonist 6, hcDAF12 agonist 2, DAX1 inh-1 1, ssDAF-12 act -1 and DAX1 inh-2 1.
`CCOc1ccc(N2C(=O)c3ccccc3NC2(C)CC)cc1` (configuration not stated) gave hgDAF12 agonist 12*, hcDAF12 agonist 3, DAX1 inh-1 3.7*, ssDAF-12 act -1 and DAX1 inh-2 0.
For COc1ccc(-n2ncc3c(NCc4ccco4)ncnc32)cc1 the results were hgDAF12 agonist 5, hcDAF12 agonist 2, DAX1 inh-1 2, ssDAF-12 act -1 and DAX1 inh-2 4.
Screening COC(=O)[C@]12C[C@H](CC(=O)NCc3ccccc3)C(=O)N(Cc3cccc4ccccc34)C1=C[C@H](C1CCCC1)O[C@@H]2C returned hgDAF12 agonist -2, hcDAF12 agonist -2, DAX1 inh-1 -1 and ssDAF-12 act -1.
For CCCc1cc(C(=O)Nc2ccc(CC)cc2)no1 the results were hgDAF12 agonist 11*, hcDAF12 agonist 5, DAX1 inh-1 2, ssDAF-12 act 0 and DAX1 inh-2 3.
